The chains are these.
B1: chr2:112659350:112659462:+|CDS|ENSG00000144136|unk|FALSE|unique (ssRNA)
RNA: GGGAGUUCUACAGUCCGACGAUCCUUGCCAAGGUGGGAGAUUGCAUGGGAGACUCCGGUGACAAACCCUUAAGGCGCAAUAAUAGCUAUACUUCCUAUACCAUGGCAAUAUGUGGCAUGCCUCUGGAUUCAUUCCGUGCCAAACAACAGAGGAUUGAGCAUCA
B2: chr12:49763637:49763739:+|3pUTR|ENSG00000139644|msi1_unk|total|mutant (ssRNA)
RNA: GGGAGUUCUACAGUCCGACGAUCAUGUGUAUCAAGGUACAGCAUCGCCGGGUUCCCCUAAACUUGCCCUGUUUUUGUUUUUUCCGUUUGUUAUCCCCUUACUGAGCGGCCUCUACCCGGUGGCUGUGAUUAAAUGUCCCAAGCCAACAGAGGAUUGAGCAUCA
B3: chr20:17613772:17613873:-|3pUTR|ENSG00000125844|unk|total|mutant (ssRNA)
RNA: GGGAGUUCUACAGUCCGACGAUCAGCCCCGUGGGUGUGUGGGAGGCCGGGCGCUCUGGGGUCUGUCUGUCAGUGCAAUCGUUCCGUGUUUUUUCAGUGGGGCGGGGCGGGAAGCGGGUGGGACCGGGCAGCCAGUUCUCAAAGCAACAGAGGAUUGAGCAUCA
B4: chr4:48851844:48851957:+|CDS|ENSG00000109180|unk|FALSE|unique (ssRNA)
RNA: GGGAGUUCUACAGUCCGACGAUCAUAUGACUCAAGUGUGAGUGGUCAAUCAUCUUUUGUGACAUCCCCAGCAGCAGACAACAUAGAAAUGCUUCCUCAUUAUGAGCCAAUUCCAUUCAGUUCUUCUAUGAAUGAAUCUGCUCCCAACAGAGGAUUGAGCAUCA
B5: ENSG00000107863:be:win_2201|CDS|ENSG00000107863|bound_else_gene|NA|bound_elsewhere_windowed (ssRNA)
RNA: GGGAGUUCUACAGUCCGACGAUCCUGUCAUCCUAAGGGAAAAACCUCCAUCUGGACGCCAGACACCGCAGCCUUUAAGGCAUCAGUCUUACAUCUUGGCAGUAAAUGACCAGGAGACCGGGUCAGACACUACCUGCUGGCUGCCAACAGAGGAUUGAGCAUCA
B6: chr18:55226207:55226308:-|3pUTR|ENSG00000196628|unk|FALSE|unique (ssRNA)
RNA: GGGAGUUCUACAGUCCGACGAUCAUUUUUACAGCCACACAAUUCUUGGCAUGUAUUAAGAAAAAAAAAAAUCCCUGUUCAAGUAGUUUUUCCACCUAUCAGCACUGAGUAAAUGCCAUAAAUCCAUUGAAAUGGUCUAAAUGUCAACAGAGGAUUGAGCAUCA
B7: chr16:21655520:21655610:+|3pUTR|ENSG00000197006|msi1_unk|total|mutant (ssRNA)
RNA: GGGAGUUCUACAGUCCGACGAUCUCUGUGUUCACAAUUACGUGAAGGGAGGACCCUUGGGGACCGCCAUUCUAAAUAUCAUGCCGGAAUUUAAAAAGCCAAAAUACUAAUUAUUUCUUUGCCGUGUGUAAAGGAAUGUUUUUACAACAGAGGAUUGAGCAUCA
B8: ENSG00000151612:stop:overlap|stop_codon|ENSG00000151612|stop_codon|NA|stop_codon (ssRNA)
RNA: GGGAGUUCUACAGUCCGACGAUCCAGGCCUGUUGGAGAAGGAAGCCAGCAGUGAGGGGGAUUGCAAAGUAGAGAGAGGUUGGUAGAACUGUGGACUGUGAAGAGAUCGAGAAUAGCACAGUUAACUAGGCAUUUGCCUUCGGCCAACAGAGGAUUGAGCAUCA
B9: ENSG00000136451:be:win_551|CDS|ENSG00000136451|bound_else_gene|NA|bound_elsewhere_windowed (ssRNA)
RNA: GGGAGUUCUACAGUCCGACGAUCGAGAUGUGUACCAUCUCAAUCGACACAAGCUCUCCCAUUCAGAUGAGAAACCCUUUGAGUGUCCUAUUUGUAAUCAGCGCUUCAAGAGGAAGGACCGGAUGACUUACCAUGUGAGGUCUCCAACAGAGGAUUGAGCAUCA
B10: chr6:134965076:134965177:-|3pUTR|ENSG00000112339|unk|total|mutant (ssRNA)
RNA: GGGAGUUCUACAGUCCGACGAUCAAAGGAACAAUGUGCAAUUGAUAUGUUUUCCGAUGAGAGAGAAAAAUUAAAGCUAAAAUCCGCUGCAAAGAAGUAUUAAUAAUCACCUCUGCAAAAAUUCUAAGUUGCCAACUGGCAAAGCAACAGAGGAUUGAGCAUCA
B11: chr7:111727939:111728040:-|3pUTR|ENSG00000128512|unk|FALSE|unique (ssRNA)
RNA: GGGAGUUCUACAGUCCGACGAUCAAGUGGUAAAUAGUGAUAAAGACUCCUUUUGUACCUUUUUAUGUUCACUUUUUUUUAUAUAGUUUAAUCUUAAAACCAAUACGAUAUUGUCAAACGAUACAAUGUGUGACAAUGUUGUAUCAACAGAGGAUUGAGCAUCA
B12: ENSG00000070961:be:win_4651|3pUTR|ENSG00000070961|bound_else_gene|NA|bound_elsewhere_windowed (ssRNA)
RNA: GGGAGUUCUACAGUCCGACGAUCACAUGUUAGUUUAGUGAUGUCUUGGUGAACUGUGAGUGAACUGUAUUGAUUUUUCUAAUCUUUAGAGACCUUCACACAGCAUGAGGGCUGUUGGCAUUUUGAAAAAGGUUAAUAAGUAGACAACAGAGGAUUGAGCAUCA
B13: ENSG00000070961:be:win_4701|3pUTR|ENSG00000070961|bound_else_gene|NA|bound_elsewhere_windowed (ssRNA)
RNA: GGGAGUUCUACAGUCCGACGAUCUUUUCUAAUCUUUAGAGACCUUCACACAGCAUGAGGGCUGUUGGCAUUUUGAAAAAGGUUAAUAAGUAGAAGCAUACAUGUUUUCCUUUUGUUUUUGAAACUUGUUUGUAAACAUAAAUACAACAGAGGAUUGAGCAUCA
B14: chr7:111727939:111728040:-|3pUTR|ENSG00000128512|unk|total|mutant (ssRNA)
RNA: B11 RNA with U34C, A35C, U83C, A84C
B15: chr19:811491:811550:+|3pUTR|ENSG00000011304|msi1_unk|FALSE|overlapping (ssRNA)
RNA: GGGAGUUCUACAGUCCGACGAUCUAGCAAUAUUUCCAGUUGACCAAAUAUUCUAAUCUUUUUUCAUUUAUAUGCAAAAGAAAUAGUUUUAAGUAACUUUUUAUAGCAAGAUGAUACAAUGGUAUGAGUGUAAUCUAAACUUCCCAACAGAGGAUUGAGCAUCA
B16: ENSG00000070961:be:win_4601|3pUTR|ENSG00000070961|bound_else_gene|NA|bound_elsewhere_windowed (ssRNA)
RNA: GGGAGUUCUACAGUCCGACGAUCUCAGACUAUCAAACUACAAGAGAACCUUAGUCUUUUUUGUUUUUGUCUAAACAUGUUAGUUUAGUGAUGUCUUGGUGAACUGUGAGUGAACUGUAUUGAUUUUUCUAAUCUUUAGAGACCCAACAGAGGAUUGAGCAUCA

Substitutions are numbered along the chain they refer to. The full ranking holds about 5,800 sequences; the median of “enrichment r” is about 0.54, and the highest 2% start at about 16. The sample holds the highest values, similar sequences and a random draw of the others, so the mix is not that of the screen.

From paper PMC12136788 come the findings set out here.

MSI1 full-length, sequence (Q61474 whole entry): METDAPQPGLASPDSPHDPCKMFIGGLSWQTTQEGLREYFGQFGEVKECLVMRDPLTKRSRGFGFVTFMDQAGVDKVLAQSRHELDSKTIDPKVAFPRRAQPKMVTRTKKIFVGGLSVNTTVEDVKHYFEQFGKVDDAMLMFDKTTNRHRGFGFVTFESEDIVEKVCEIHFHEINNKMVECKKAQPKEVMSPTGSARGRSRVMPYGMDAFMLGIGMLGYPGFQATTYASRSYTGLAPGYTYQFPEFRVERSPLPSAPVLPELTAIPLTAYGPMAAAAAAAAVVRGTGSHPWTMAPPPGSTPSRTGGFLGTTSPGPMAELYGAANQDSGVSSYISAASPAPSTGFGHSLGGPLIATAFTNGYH

This test has as its target MSI1 full-length (mouse, UniProt Q61474 1-362). Briefly: nsRBNS (natural sequence RNA bind-n-seq); RBNS binding buffer (assumed for nsRBNS): 25 mM Tris pH 7.5, 150 mM KCl, 3 mM MgCl2, 0.01% Triton X-100, 500 ug/ml BSA, 20 U/ml SUPERase-In, 4 C; UNK is unkempt and MSI1 is Musashi-1; names of the RNAs are library labels; protein concentration not given here; high values mean tight binding.
In turn, B1 displayed a binding signal of 0.737 enrichment R.
The molecule B2 yielded a binding signal of 0.481 enrichment R.
As to B3, the binding signal is 0.811 enrichment R.
On to B4, for which the binding signal came out at 0.341 enrichment R.
Turning to B5, the binding signal came out at 0.283 enrichment R.
On to B6, for which the binding signal came to 0.374 enrichment R.
The value for B7 was 0.282 enrichment R; that for B8 was 3.25 enrichment R; that for B9 was 0.307 enrichment R.
Consider B10, for which the binding signal came to 0.346 enrichment R.
As to B11, the binding signal is 37.8 enrichment R.
As for B12, the binding signal came to 28.3 enrichment R.
As for B13, the binding signal turned out to be 0.664 enrichment R.
As to B14, the binding signal came out at 3.05 enrichment R.
As for B15, the figure is 0.9 enrichment R; as for B16, 3.69 enrichment R.
